# The list shows a part of the results. The true hit rate is not given.
# B1: HC1512 (peptide)
# chain: CAGVLTTSCGAGNASASA
# B2: HC288 (peptide)
# chain: CAATQLRRHIAGNASASA
# B3: FS-1618 (peptide)
# chain: CAYASRGIRPAGNASASA
# B4: FS-1486 (peptide)
# chain: CASHQKKKRAAGNASASA
# B5: FS-970 (peptide)
# chain: CAAGARKKRAAGNASASA
# B6: NE3 (peptide)
# chain: CAAGAGAGAGAGNASASA
# B7: FS-1306 (peptide)
# chain: CAAQQRKKRAAGNASASA
# B8: HC174 (peptide)
# chain: CAGGQIVGGVAGNASASA
# B9: FS-1125 (peptide)
# chain: CAGGQRKKRAAGNASASA
# B10: HC830 (peptide)
# chain: CAAGARLVVLAGNASASA
# B11: HC2425 (peptide)
# chain: CALREVPCHRAGNASASA
# B12: HC2372 (peptide)
# chain: CAEVPCHEPSAGNASASA
# B13: HC443 (peptide)
# chain: CAGAPPCVIGAGNASASA
# B14: HC540 (peptide)
# chain: CALAGTHGLVAGNASASA
# B15: HC420 (peptide)
# chain: CATDRSGAPTAGNASASA
# B16: HC1555 (peptide)
# chain: CANVSVAHDGAGNASASA
# B17: HC534 (peptide)
# chain: CAALENLVILAGNASASA
# B18: FS-2254 (peptide)
# chain: CAREKRGNGWAGNASASA
# B19: FS-2669 (peptide)
# chain: CARFWRSTGFAGNASASA
# B20: FS-2261 (peptide)
# chain: CARIKRAGGFAGNASASA
# B21: FS-2260 (peptide)
# chain: CARIKKSKMIAGNASASA
# B22: FS-2930 (peptide)
# chain: CARGARVVFKAGNASASA
# B23: FS-1722 (peptide)
# chain: CARIKRMVFKAGNASASA
# B24: FS-2149 (peptide)
# chain: CARIKRAEGWAGNASASA
# B25: FS-1680 (peptide)
# chain: CARAKKIFGWAGNASASA
# B26: FS-3209 (peptide)
# chain: CARSLRSEFKAGNASASA
# B27: HC1821 (peptide)
# chain: CADNMEECSQAGNASASA
# B28: HC644 (peptide)
# chain: CALAVAVEPVAGNASASA
# B29: HC1275 (peptide)
# chain: CAANLLWRQEAGNASASA
# B30: HC1650 (peptide)
# chain: CADIYHSVSHAGNASASA
# B31: FS-3007 (peptide)
# chain: CARNKRLSISAGNASASA
# B32: FS-2544 (peptide)
# chain: CARAKRAVSHAGNASASA
# B33: FS-2639 (peptide)
# chain: CARAKRSPKHAGNASASA
# B34: FS-3009 (peptide)
# chain: CARNKRQSKSAGNASASA
# B35: FU4 (peptide)
# chain: CARNKRNSKMAGNASASA
# B36: FS-2728 (peptide)
# chain: CARNKRIWASAGNASASA
# B37: FS-2397 (peptide)
# chain: CARNKRNSKMAGNASASA
# B38: FS-2250 (peptide)
# chain: CARAKRGNIHAGNASASA
# B39: FS-1886 (peptide)
# chain: CARAPRSVGGAGNASASA
# B40: HC2001 (peptide)
# chain: CANVCCSMSYAGNASASA
# B41: NG10 (peptide)
# chain: CAMHLQGPEDAGNASASA
# B42: HC862 (peptide)
# chain: CALAAKLVALAGNASASA
# B43: HC1315 (peptide)
# chain: CAPVVHGCPLAGNASASA
# Biological target: furin, P09958
# Assay: furin cleavage Z-score vs untreated control; higher = more cleavage, active = 3.5 or more, inactive = 1 or less, 8 variable residues between constant flanks
# Summary of the method: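 Purified furin cleaved 8-mer peptides that were fused to a cDNA oligonucleotide and held on magnetic beads by their N-terminus. Each 0.01 ml reaction used a 1:10 enzyme:substrate ratio in 50 mM HEPES pH 7.5 with CaCl2 and NaCl and ran 7.5, 15 or 30 min. Released DNA was adapter-tagged by PCR and sequenced, and read counts gave abundance. The cleavage Z-score came from log counts against furin-free reactions, lowess-adjusted and scaled by median absolute deviation.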
# furin, P09958, sequence (P09958 whole entry): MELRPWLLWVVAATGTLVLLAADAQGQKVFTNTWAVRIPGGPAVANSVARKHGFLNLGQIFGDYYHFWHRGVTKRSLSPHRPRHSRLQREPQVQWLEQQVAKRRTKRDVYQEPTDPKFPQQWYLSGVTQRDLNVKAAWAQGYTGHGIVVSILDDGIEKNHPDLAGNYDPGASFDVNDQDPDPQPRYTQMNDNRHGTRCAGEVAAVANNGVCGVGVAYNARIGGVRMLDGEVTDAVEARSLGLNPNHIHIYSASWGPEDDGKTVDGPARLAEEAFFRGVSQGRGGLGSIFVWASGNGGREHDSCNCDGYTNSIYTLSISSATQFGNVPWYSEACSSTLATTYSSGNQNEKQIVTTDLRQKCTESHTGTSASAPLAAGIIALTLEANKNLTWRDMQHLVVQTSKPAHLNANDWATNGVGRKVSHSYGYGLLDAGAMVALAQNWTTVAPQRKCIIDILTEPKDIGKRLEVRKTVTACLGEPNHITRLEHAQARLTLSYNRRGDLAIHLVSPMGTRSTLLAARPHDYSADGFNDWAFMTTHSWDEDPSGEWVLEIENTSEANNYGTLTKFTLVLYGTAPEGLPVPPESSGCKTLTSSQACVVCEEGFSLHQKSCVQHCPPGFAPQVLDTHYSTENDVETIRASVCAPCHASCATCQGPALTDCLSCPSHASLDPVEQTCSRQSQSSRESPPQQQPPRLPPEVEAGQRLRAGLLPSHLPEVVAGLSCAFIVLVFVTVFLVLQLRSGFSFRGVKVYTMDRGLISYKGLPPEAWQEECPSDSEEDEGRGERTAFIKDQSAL
Sequence,furin cleavage Z-score (7.5 min),furin cleavage Z-score (15 min),furin cleavage Z-score (30 min)
B1,-0.572 (inactive),0.491 (inactive),-0.869 (inactive)
B2,-0.217 (inactive),0.529 (inactive),1.16
B3,-0.625 (inactive),-0.502 (inactive),-1.11 (inactive)
B4,4.35 (active),2.8,4.35 (active)
B5,6.63 (active),6.95 (active),6.49 (active)
B6,-0.934 (inactive),-0.656 (inactive),-0.752 (inactive)
B7,6.17 (active),6.15 (active),6.14 (active)
B8,-1.23 (inactive),-1.41 (inactive),-1.78 (inactive)
B9,8.55 (active),7.61 (active),6.45 (active)
B10,1.19,0.934 (inactive),0.0298 (inactive)
B11,-0.109 (inactive),-0.538 (inactive),-0.256 (inactive)
B12,-0.836 (inactive),1.11,-0.669 (inactive)
B13,1.73,-1.15 (inactive),-0.113 (inactive)
B14,0.465 (inactive),1.56,0.729 (inactive)
B15,-0.957 (inactive),-0.534 (inactive),0.262 (inactive)
B16,0.322 (inactive),-0.558 (inactive),0.0108 (inactive)
B17,-0.644 (inactive),-1.06 (inactive),-0.181 (inactive)
B18,-0.781 (inactive),0.97 (inactive),2.15
B19,0.601 (inactive),1.09,0.345 (inactive)
B20,6.34 (active),8.63 (active),7.18 (active)
B21,-0.171 (inactive),1.16,-0.504 (inactive)
B22,-2.06 (inactive),-1.04 (inactive),-0.554 (inactive)

Sequence,furin cleavage Z-score (7.5 min),furin cleavage Z-score (15 min),furin cleavage Z-score (30 min)
B23,5.13 (active),5.7 (active),8.11 (active)
B24,6.5 (active),7.28 (active),7.15 (active)
B25,1.69,0.732 (inactive),0.406 (inactive)
B26,-0.188 (inactive),-0.988 (inactive),0.991 (inactive)
B27,-1.18 (inactive),-0.208 (inactive),-1.08 (inactive)
B28,0.342 (inactive),-1.7 (inactive),-0.692 (inactive)
B29,1.65,1.09,0.698 (inactive)
B30,-2.02 (inactive),-1.09 (inactive),-0.935 (inactive)
B31,0.116 (inactive),-1.14 (inactive),0.746 (inactive)
B32,7.56 (active),8.33 (active),7.62 (active)
B33,5.3 (active),6.19 (active),6.5 (active)
B34,3.6 (active),6.73 (active),6.06 (active)
B35,5.8 (active),8.1 (active),7.99 (active)
B36,0.843 (inactive),1.63,-0.176 (inactive)
B37,6.32 (active),8.34 (active),7.25 (active)
B38,0.0194 (inactive),0.245 (inactive),1.46
B39,-0.25 (inactive),0.302 (inactive),0.769 (inactive)
B40,0.0522 (inactive),1.55,1.28
B41,0.395 (inactive),-0.679 (inactive),-0.939 (inactive)
B42,1.87,-0.745 (inactive),0.749 (inactive)
B43,-0.719 (inactive),-0.657 (inactive),-0.124 (inactive)

# From the supplement of paper PMC3545927
